Calls of active or inactive are those of the source. How the source made its calls: active means hit-call score of the fitted dose curve at least 0.9, where 1 is the maximum; inactive means score below 0.9.
assay: APR_HepG2_CellCycleArrest_1hr: Apredica 1-hour HepG2 Assay for Cell Cycle Arrest (AID 2282666); conditions: high-content imaging, actives raise or lower the signal
Method: APR_HepG2_1hr is a cell-based, multiplexed-readout assay that uses HepG2, a human liver cell line, with measurements taken at 1 hour after chemical dosing in a 384-well plate.APR_HepG2_CellCycleArrest_1hr is one of 10 assay component(s) measured or calculated from the APR_HepG2_1hr assay. It is designed to make measurements of cell phenotype, a form of morphology reporter, as detected with fluorescence intensity signals by HCS Fluorescent Imaging technology.Data from the assay component APR_HepG2_CellCycleArrest_1hr was analyzed into 1 assay endpoint. This assay endpoint, APR_HepG2_CellCycleArrest_1hr, was analyzed with bidirectional fitting relative to DMSO as the negative control and baseline of activity. Using a type of morphology reporter, measures of all nuclear dna for gain or loss-of-signal activity can be used to understand the signaling at the pathway-level as they relate to the gene . Furthermore, this assay endpoint can be referred to as a primary readout, because this assay has produced multiple assay endpoints where this one serves a signaling function. To generalize the intended target to other relatable targets, this assay endpoint is annotated to the cell cycle intended target family, where the subfamily is arrest.
Cells were treated with dimethyl sulfoxide (DMSO) as a solvent control at a final concentration of 0.5% v/v or with compounds in DMSO with a resulting final DMSO concentration of 0.5% v/v. Compound treatment was done at concentrations of 0.39, 0.78, 1.56, 3.12, 6.24, 12.5, 25, 50, 100, and 200 uM in duplicate on each plate. Cells were treated with compounds for 1, 24, or 72 hr. Carbonyl […] m-chloro-phenylhydrazone (CCCP) and taxol were used as positive controls for mitochondrial function and cytoskeletal stability, respectively; DMSO served as the negative control for this experiment. Cells were fixed by the direct addition of 50 uL formaldehyde in Hank's Balanced Salt Solution (HBSS) to a final concentration of 3.7%. After incubation in the fixation medium for 30 min at room temperature (293-298 K), cells were rinsed twice with HBSS and treated with cell permeabilization buffer (16 uL of 0.5% Triton X-100) for 10 min at room temperature (293-298 K) before labeling. For mitochondrial membrane potential and mitochondrial measurements, pre-fixed cells were incubated with 50 uL of MitoTracker Red CMXRos (Invitrogen) at a concentration of 250 nM for 30 min before fixation. In the remaining cases, post-fixed cells were labeled by incubation with a multiplexed mixture of primary antibodies in HBSS for 60 min at room temperature (293-298 K) to detect immunoreactivity of c-Jun (1:500), phospho-histone H3 (1:100), phospho-histone H2A.x (1:200), p53 (1:400), alpha-tubulin (1:200) and Hoechst 33342 (2 ug/mL). Cells were labeled for multiplexed imaging on two separate plates: a) Hoechst 33342, MitoTracker Red, phospho-histone H3, and alpha-tubulin, and b) Hoechst 33342, phospho-histone H2A.x, and c-Jun. A final rinse with HBSS (50 uL) was performed before analysis. The primary and secondary antibodies for the proteins were phospho-histone H3 (rabbit anti-phospho-histone H3 and FITC-donkey anti-rabbit IgG), phospho-histone H2A.x (mouse anti-phospho-histone H2A.x and FITC-donkey anti-mouse IgG), c-Jun (rabbit anti-phospho-c-Jun and Cy3-donkey anti-rabbit IgG), p53 (sheep anti-p53 and Cy5-donkey anti-sheep IgG), alpha-tubulin (mouse anti-alpha-tubulin and Cy5-donkey anti-mouse IgG). These antibodies are available as the CellCiphr HepG2 assay kit (Millipore).Digital images of each well were captured using a Cellomics ArrayScan VTI (Thermo Scientific Cellomics) (0.8 NA objective, 0.63x optical coupler, and XF-93 filter set) at 20x magnification. The images were acquired using the autofocus feature of the ArrayScan instrument, which entails the following steps. First, the camera focuses on channel 1 (Hoechst 33342), where nuclei are identified. Second, a Z offset of 1 um is used for capturing mitochondria (MitoTracker Red). […]

Row | Compound | outcome
1 | CC(Oc1cccc(Cl)c1)C(=O)O (stereo not given) | inactive
2 | COc1cccc(C(=O)NN(C(=O)c2cc(C)cc(C)c2)C(C)(C)C)c1C | inactive
3 | C[Si](Cn1cncn1)(c1ccc(F)cc1)c1ccc(F)cc1 | inactive
4 | CCOP(=S)(Oc1cnc(C(C)(C)C)nc1)OC(C)C (stereo not given) | inactive
5 | O=[N+]([O-])c1cc(C(F)(F)F)c(Cl)c([N+](=O)[O-])c1Nc1ncc(C(F)(F)F)cc1Cl | inactive
6 | CCc1cccc(C)c1N(C(=O)CCl)C(C)COC (stereo not given) | inactive
7 | CC(C1CC1)C(O)(Cn1cncn1)c1ccc(Cl)cc1 (stereo not given) | inactive
8 | CC(C)N(C(=O)SCC(Cl)=C(Cl)Cl)C(C)C | inactive
9 | FC(F)C(F)(F)OCC(Cn1cncn1)c1ccc(Cl)cc1Cl (stereo not given) | inactive
10 | CSC1=N[C@@](C)(c2ccccc2)C(=O)N1Nc1ccccc1 | inactive
11 | C#CC(C)(C)NC(=O)c1cc(Cl)cc(Cl)c1 | inactive
12 | COP(=O)(OC)SCn1c(=O)oc2cc(Cl)cnc21 | inactive
13 | Cc1nn(-c2cc(NS(C)(=O)=O)c(Cl)cc2Cl)c(=O)n1C(F)F | inactive
14 | CN1COCN(Cc2cnc(Cl)s2)C1=N[N+](=O)[O-] | inactive
15 | CCCOc1nn(C(=O)NS(=O)(=O)c2ccccc2C(=O)OC)c(=O)n1C | inactive
16 | CSc1nc(NC(C)C)nc(NC(C)C)n1 | inactive
17 | CC[C@H](C)[C@H]1O[C@]2(C=C[C@@H]1C)C[C@@H]1C[C@@H](C/C=C(\C)[C@@H](O[C@H]3C[C@H](OC)[C@@H](O[C@H]4C[C@H](OC)[C@@H](NC)[C@H](C)O4)[C@H](C)O3)[C@@H](C)/C=C/C=C3\CO[C@@H]4[C@H](O)C(C)=C[C@@H](C(=O)O1)[C@]34O)O2 | inactive
18 | CCOP(=S)(OCC)OC(Cl)C(Cl)(Cl)Cl (stereo not given) | inactive
19 | CN(C)C(=O)Nc1cccc(C(F)(F)F)c1 | inactive
20 | Nc1nc(N)nc(NC2CC2)n1 | inactive

Row | Compound | outcome
21 | CCC(CC)Nc1c([N+](=O)[O-])cc(C)c(C)c1[N+](=O)[O-] | inactive
22 | CC(C)=CC1C(C(=O)OCN2C(=O)C3=C(CCCC3)C2=O)C1(C)C (stereo not given) | inactive
23 | CNC(=O)ON=C(SC)C(=O)N(C)C | inactive
24 | O=C(O)c1cc(Oc2ccc(C(F)(F)F)cc2Cl)ccc1[N+](=O)[O-] | inactive
25 | CCOP(=O)(SC(C)CC)N1CCSC1=O (stereo not given) | inactive
26 | CCc1cccc(CC)c1N(COC)C(=O)CCl | inactive
27 | Cc1cc(C2CC2)nc(Nc2ccccc2)n1 | inactive
28 | CCCOCC(=Nc1ccc(Cl)cc1C(F)(F)F)n1ccnc1 | inactive
29 | CC(=NC#N)N(C)Cc1ccc(Cl)nc1 | inactive
30 | COP(=O)(NC(C)=O)SC (stereo not given) | inactive
31 | CC(C)[C@H](C(=O)O[C@H](C#N)c1cccc(Oc2ccccc2)c1)c1ccc(Cl)cc1 | inactive
32 | CCCSP(=O)(OCC)SCCC | inactive
33 | CCOP(=O)(OCC)Oc1cc(C)nc(C(C)C)n1 | inactive
34 | CCCSP(=O)(OCC)Oc1ccc(Br)cc1Cl (stereo not given) | inactive
35 | Cc1ccn2nc(S(=O)(=O)Nc3c(F)cccc3F)nc2n1 | inactive
36 | COc1cc(OC)nc(Sc2cccc(Cl)c2C(=O)O)n1 | inactive
37 | CCc1cnc(C2=NC(C)(C(C)C)C(=O)N2)c(C(=O)O)c1 (stereo not given) | inactive
38 | CCCCOC(=O)[C@@H](C)Oc1ccc(Oc2ccc(C#N)cc2F)cc1 | inactive
39 | CCC(=O)Nc1ccc(Cl)c(Cl)c1 | inactive
40 | COP(=O)(OC)OC(Br)C(Cl)(Cl)Br (stereo not given) | inactive
